Data on 7 compounds can be found in PubChem BioAssay (EPA / NIEHS).

Activity calls are given as the source filed them. How the source made its calls: active means hit-call score of the fitted dose curve at least 0.9, where 1 is the maximum; inactive means score below 0.9.

The nature of one test: CCTE_Shafer_MEA_acute_per_network_burst_spike_number_std: CCTE's Neural Acute Assay for Standard Deviation of Number of Spikes in a Network Burst, Shafer Lab (AID 2284020).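 Further: fitted for decrease in spike-number SD versus DMSO so actives lower it.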 Put shortly: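 Spontaneous network activity of primary rat cortical neurons is recorded extracellularly before and after a 40-min compound exposure (0.03-40 uM) at 37 C. The endpoint is the well's percent change in burst spike-number SD.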
`COc1cc(C(=O)NC2CCN(C)CC2)ccc1Nc1ncc2c(n1)N(C1CCCC1)CC(F)(F)C(=O)N2C`: the AC50 was 15.2 µM (active).
Still for that read-out and setting: as for `CN(C[C@@H](CC[N+]12CCC(C3CCCCC3)(CC1)CC2)c1ccc(Cl)c(Cl)c1)C(=O)c1cc(C(F)(F)F)cc(C(F)(F)F)c1`, the figure is 8.89 µM (active).
With `O=C(O)c1ccccc1-n1cc(C(=O)O)c(=O)c2cc(Nc3c(F)cc(F)cc3Cl)c(Cl)cc21`, the result was inactive.
The same measure, in the same setting: with `CCCCOC(=O)c1ccc(O)cc1` the entry was “inactive”; with `CC(O)CC(C)(C)O` (stereo unspecified), “inactive”; with `CC(=O)N1CCN(c2ccc(OC[C@H]3CO[C@](Cn4ccnc4)(c4ccc(Cl)cc4Cl)O3)cc2)CC1`, “inactive”.
Same read-out and setting: with `CCN(Cc1cccc(S(=O)(=O)O)c1)c1ccc(C(=C2C=CC(=[N+](CC)Cc3cccc(S(=O)(=O)O)c3)C=C2)c2ccccc2S(=O)(=O)[O-])cc1` the entry was “inactive”.

A short description of a further test: CCTE_Shafer_MEA_acute_per_network_burst_electrodes_number_mean: CCTE's Neural Acute Assay for Mean Number of Electrodes in a Network Burst, Shafer Lab (AID 2284021).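 Further: curves fitted for decreases only so hits reduce electrodes per burst.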 The procedure, abridged: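 Percent change from baseline in average electrode count per network burst, rat cortical cultures on 48-well MEAs; 40-min recordings each side of exposure, DIV 13 or 15; threshold 8x rms noise; DMSO as negative control.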
Consider `COc1cc(C(=O)NC2CCN(C)CC2)ccc1Nc1ncc2c(n1)N(C1CCCC1)CC(F)(F)C(=O)N2C`, for which the concentration at half-maximal activity (AC50) was 5.23 µM (active).
On the same count and under the same terms, as for `CN(C[C@@H](CC[N+]12CCC(C3CCCCC3)(CC1)CC2)c1ccc(Cl)c(Cl)c1)C(=O)c1cc(C(F)(F)F)cc(C(F)(F)F)c1`, the figure is 5 µM (active).
Turning to `O=C(O)c1ccccc1-n1cc(C(=O)O)c(=O)c2cc(Nc3c(F)cc(F)cc3Cl)c(Cl)cc21`, the compound was called inactive.
Still for that read-out and setting: with `CCCCOC(=O)c1ccc(O)cc1` the entry was “inactive”; with `CC(O)CC(C)(C)O` (stereo unspecified), “inactive”; with `CC(=O)N1CCN(c2ccc(OC[C@H]3CO[C@](Cn4ccnc4)(c4ccc(Cl)cc4Cl)O3)cc2)CC1`, “inactive”.
Same read-out and setting: as for `CCN(Cc1cccc(S(=O)(=O)O)c1)c1ccc(C(=C2C=CC(=[N+](CC)Cc3cccc(S(=O)(=O)O)c3)C=C2)c2ccccc2S(=O)(=O)[O-])cc1`, the entry is “inactive”.

The next test in a line: CCTE_Shafer_MEA_acute_network_burst_percentage: CCTE's Neural Acute Assay for Percentage of Network Bursts, Shafer Lab (AID 2284022).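 Further: curves fitted for loss so actives lower network burst percentage.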 Put shortly: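 On DIV 13 or 15, at least three wells of rat cortical neurons per compound are dosed at 0.03-40 uM. Spontaneous firing is detected at 8x rms noise for 40 min before and after dosing at 37 C. The percent change in network-burst spike share is reported.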
On to `COc1cc(C(=O)NC2CCN(C)CC2)ccc1Nc1ncc2c(n1)N(C1CCCC1)CC(F)(F)C(=O)N2C`, for which the AC50 was 10.5 µM (active).
Consider `CN(C[C@@H](CC[N+]12CCC(C3CCCCC3)(CC1)CC2)c1ccc(Cl)c(Cl)c1)C(=O)c1cc(C(F)(F)F)cc(C(F)(F)F)c1`, for which the AC50 is 8.37 µM (active).
For `O=C(O)c1ccccc1-n1cc(C(=O)O)c(=O)c2cc(Nc3c(F)cc(F)cc3Cl)c(Cl)cc21`, the compound was classed as inactive.
On the same count and under the same terms, with `CCCCOC(=O)c1ccc(O)cc1` the entry was “inactive”; with `CC(O)CC(C)(C)O` (stereo unspecified), “inactive”; with `CC(=O)N1CCN(c2ccc(OC[C@H]3CO[C@](Cn4ccnc4)(c4ccc(Cl)cc4Cl)O3)cc2)CC1`, “inactive”.
Consider `CCN(Cc1cccc(S(=O)(=O)O)c1)c1ccc(C(=C2C=CC(=[N+](CC)Cc3cccc(S(=O)(=O)O)c3)C=C2)c2ccccc2S(=O)(=O)[O-])cc1`, for which the outcome was inactive.
